The record followed here is PubChem BioAssay AID686979 (National Center for Advancing Translational Sciences (NCATS), 2013).

“And” between values parts separate entries of the source, which are not always exact repeats. Identical values can stand only once. Screen size: about 420,000 compounds; about 50,000 (12%) were called active. About 26% were inconclusive and are not listed. The entries come from a sample that favours actives as a whole. Unmarked numbers belong to inactive results. The call rests on the fitted dose curve; in most records, active means well fitted inhibition curve with a large enough effect; inconclusive means small, poorly fitted or top-dose-only effect; inactive means flat fitted curve, though single readings scatter.
On the % scale 0 is the no-effect control and ±100 the full control effect; potency means the concentration at half of the fitted maximal effect.

This experiment can be described thus: qHTS for Inhibitors of human tyrosyl-DNA phosphodiesterase 1 (TDP1): qHTS in cells in presence of CPT. Further: nearly all actives have a fitted effect of over 55% in size. The note with it: chicken DT40 Tdp1-/-;hTDP1 cells + 20 nM CPT, ATP luminescence, 48 h; series mostly up to 46.2 µM; activity change, negative = growth inhibition: at the top concentration. In outline: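 Chicken DT40 Tdp1-/- cells complemented with human TDP1, 400 cells/well, exposed to compounds plus 20 nM camptothecin for at least 48 h at 37 C; viability read as ATP content by CellTiter-Glo luminescence.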
On the technique in general: qHTS replaces the single test concentration by a dilution series.
As to `COc1ccc(CCNc2nc3c(-c4cccc(F)c4)nnn3c3ccccc23)cc1OC`, the “activity change, negative = growth inhibition” value was -2.75%.
The same measure, in the same setting: the result for `Cc1ccc(NC(=O)c2cc(-c3ccccc3O)n[nH]2)cc1C` reads -22%.
Consider `NC(=O)C1CCN(C(=O)c2ccc(F)c(S(=O)(=O)N3CCOCC3)c2)CC1`, for which the “activity change, negative = growth inhibition” value is 8.19%.
On to `COc1cccc(CNC(=O)c2cc(=O)[nH]c3ccc(S(=O)(=O)N4CCCCC4)cc23)c1`, for which the “activity change, negative = growth inhibition” value is -21.3%.
Take `CCc1ccc2oc(-c3ccc(NC(=O)c4cc5ccccc5o4)cc3)nc2c1`: the “activity change, negative = growth inhibition” value is -21.5%.
The same measure, in the same setting: the result for `COc1ccc(-c2csc(NC(=O)c3ccc(N4C(=O)CCC4=O)cc3)n2)cc1OC` reads -0.306%.
Same read-out and setting: the result for `O=C(Nc1ccc(N2CCOCC2)cc1)c1cccc(S(=O)(=O)N2CCOCC2)c1` reads -10%.
On to `O=S1(=O)CC(N2CCN(CCO)CC2)CN1C1CCCC1` (configuration not stated), for which the “activity change, negative = growth inhibition” value is -2.16%.
For the molecule `Cc1nc2ccccc2nc1CC(O)(c1ccccc1)c1ccccc1`, the “activity change, negative = growth inhibition” value was -15.5%.
The same measure, in the same setting: the result for `Cc1ccc(Cn2cc(C(=O)NN)c(=O)c3ccc(F)cc32)cc1` reads -22.5%.
Still for that read-out and setting: the result for `CCNC(=O)C1(C)CCN(C(=O)c2ccccc2)C1` (configuration not stated) reads -20.3%.
Turning to `COc1cc(C=O)c(Br)cc1OCC(=O)NCc1ccccc1`, the “activity change, negative = growth inhibition” value was -6%.
For the molecule `O=C(CCNC(=O)C1CCN(S(=O)(=O)c2ccccc2)CC1)NC1CC1`, the “activity change, negative = growth inhibition” value is 8.25%.
Still for that read-out and setting: next, `c1ccc(-n2nnnc2-c2cccnc2)cc1`: -7.87%; `CCOC(=O)Cc1csc(NC(=O)C(C)(C)C)n1`: -0.25%.
As to `COC(=O)c1c(C)oc(C)c1S(=O)(=O)NCc1ccc(Cl)cc1`, the “activity change, negative = growth inhibition” value is -20.3%.
Take `Cc1ccc(C(=O)Nc2ccc(NC(=O)c3cccs3)cc2)c(C)c1`: the “activity change, negative = growth inhibition” value is 0.567%.
Regarding `CC(NC(=O)c1ccc(S(=O)(=O)Nc2ccccc2)cc1)c1ccc(S(N)(=O)=O)cc1` (configuration not stated), the “activity change, negative = growth inhibition” value is -0.898%.
As to `O=C1CC[C@H](O)CCN1[C@H](CSc1ccc(Br)cc1)Cc1ccccc1`, the Potency is 11.2 µM (active) and 14.6 µM (active).
As to `CCCCCCCC1(C)NC(=O)N(CC(=O)Nc2cc(C)on2)C1=O` (configuration not stated), the “activity change, negative = growth inhibition” value was -1.42%.
As for `COC(=O)c1c(OCc2ccc(F)cc2)cc(=O)n2c1CCN(Cc1ccc3cccnc3c1)CC2`, the activity change, negative = growth inhibition is 8.77% [at 9.04 µM].
Turning to `Cc1ccc(CN(CC(=O)NC2CCCCC2)C(=O)c2csnn2)cc1`, the “activity change, negative = growth inhibition” value is -5.16%.
Still for that read-out and setting: the result for `Cc1cc(C)cc(N)c1` reads -11.1%.
With `Cc1ccc(NC(=O)C2CC2c2ccccc2)cc1` (configuration not stated), the “activity change, negative = growth inhibition” value was -15.6%.
As for `O=C1c2ccccc2NC(c2ccccc2O)N1NS(=O)(=O)c1ccccc1` (configuration not stated), the “activity change, negative = growth inhibition” value was -5.28%.
Same read-out and setting: the result for `O=C(Nc1ccccc1)/C(=C/c1ccc([N+](=O)[O-])cc1)NC(=O)c1ccccc1` reads -17.8%; that for `CCOc1ccc(S(=O)(=O)NCC2CCCO2)cc1` (configuration not stated), 14.8%.
Take `Cc1ccc(-c2cn3c(n2)sc2cc(C(=O)NCc4cccs4)ccc23)c(C)c1`: the Potency is 23.1 µM (active).
Consider `CSc1ccccc1NC(=O)CCS(=O)(=O)c1nc(-c2cccs2)cc(C(F)(F)F)n1`, for which the Potency was 10.3 µM (active).
Consider `CCCCOc1ccc(CN2C(=O)C(=O)c3cc(Br)cc(C)c32)cc1OC`, for which the Potency was 0.82 µM (active).
In the case of `COc1ccc(CCn2c(=N)c(C(=O)NCC3CCCO3)cc3c(=O)n4cccc(C)c4nc32)cc1OC` (configuration not stated), the Potency was 5.17 µM (active).
With `CCOC(=O)c1sc2nc(C)nc(Nc3ccc(OC)c(OC)c3)c2c1C`, the “activity change, negative = growth inhibition” value is -5.47%.
In the case of `Cc1ccc(NS(=O)(=O)c2ccc(C(=O)NCCCN3CCOCC3)cc2)cc1`, the “activity change, negative = growth inhibition” value is -19.6%.
For `O=C(CN1CCN(c2ccccc2O)CC1)NC(=O)NCc1ccccc1`, the “activity change, negative = growth inhibition” value was -16.9%.
On to `CO[C@]1(NC(=O)CSC(F)F)C(=O)N2C(C(=O)O)=C(CSc3nnnn3CCO)CO[C@H]21`, for which the “activity change, negative = growth inhibition” value is 1.05%.
On the same count and under the same terms, the result for `S=c1[nH]nc(-c2cccs2)n1/N=C/c1cccs1` reads 2.49%; that for `O=C(Nc1ccc(F)cc1)c1cccnc1N1CCOCC1`, -2.24%.
With `O=c1cc(Cl)c2ccccc2n1-c1ccccc1`, the “activity change, negative = growth inhibition” value is 22%.
Regarding `Cc1ccc(NC2=C(c3ccc(C(F)(F)F)cc3)C(=O)c3ccccc32)cc1F`, the Potency was 8.2 µM (active).
For `COc1ccc(CCNC(=O)c2cnc3sc(N4CCCCCC4)nn3c2=O)cc1OC`, the Potency was 11.6 µM (active).
In the case of `COc1ccc(NC(=O)CCCC2CCCCC2)c(OC)c1`, the Potency result is “inactive”.
With `O=C(Nc1cccc(NC(=O)c2cccc(F)c2)c1)c1ccccc1`, the “activity change, negative = growth inhibition” value was -13.4%.
Turning to `CCOC(=O)N1CCN(C(=O)c2cc3c(-c4ccc(Cl)cc4)nn(C)c3s2)CC1`, the Potency was 16.4 µM (active).
As to `COc1ccc(C(=O)OCC(=O)c2ccc(C)c(S(=O)(=O)N3CCOCC3)c2)cc1OC`, the Potency is 18.4 µM (active).
Consider `CCOc1cc(C(C(=O)NCC2CCCO2)N(C(=O)Cn2nnc3ccccc32)c2cccc(OC)c2)ccc1O` (configuration not stated), for which the “activity change, negative = growth inhibition” value is 16.8%.
As for `O=c1[nH]c(/C=C\c2cccc(C(F)(F)F)c2)nc(O)c1[N+](=O)[O-]`, the Potency result is “inactive”.
On to `NS(=O)(=O)c1ccc(CCNS(=O)(=O)c2cccc3cccnc23)cc1`, for which the “activity change, negative = growth inhibition” value was 9.19%.
The same measure, in the same setting: the result for `CC(C)CC(=O)N1CCN(Cc2ccccc2Br)CC1` reads 0.503%; that for `CC(=O)Nc1ccc(Sc2ccccc2C(=O)N2CCCC2)cn1`, -23.3%.
On to `O=C(CN1C(=O)COc2ccc(Cl)cc21)N1CCOCC1`, for which the “activity change, negative = growth inhibition” value is 14.1%.
Turning to `Cc1ccc(NC(=S)NCc2ccccc2Cl)c(C)c1`, the Potency was 23.1 µM (active).
`COc1ccc(CNS(=O)(=O)c2ccc(NC(=O)N3CCCCC3)cc2)cc1`: the Potency was 18.4 µM (active).
In the case of `COc1cccc(OC)c1C(=O)NC(=S)Nc1ccc(N2CCOCC2)c(Cl)c1`, the “activity change, negative = growth inhibition” value is -25.4%.
As to `CC(=O)c1sc(N/N=C/c2ccc(C(C)C)cc2)nc1C`, the “activity change, negative = growth inhibition” value is -22.3%.
With `CN(C)c1nc(=Nc2cccc(Cl)c2)ss1`, the Potency is 0.206 µM (active).
Still for that read-out and setting: the result for `CCCn1c(C)cc(-c2csc(NC(=O)CCc3nc4ccccc4c(=O)[nH]3)n2)c1C` reads 23.1 µM (active).
`CSc1ncnc2sc(C)c(C)c12`: the “activity change, negative = growth inhibition” value was -14.5%.
With `CCC(C)(C)n1nnnc1C(c1ccccc1OC)N1CCSCC1` (configuration not stated), the “activity change, negative = growth inhibition” value is -10.4%.
Regarding `O=S(=O)(Nc1ccc(O)c2ccccc12)c1ccc(OC(F)(F)F)cc1`, the Potency was 13 µM (active).
As for `c1ccc2c(CSCc3nc4ccccc4[nH]3)cccc2c1`, the Potency was 16.4 µM (active).
On to `COC(=O)c1cccc(NC(=O)CSc2nc(C)cc(=O)[nH]2)c1`, for which the “activity change, negative = growth inhibition” value was -4.36%.
Consider `COc1ccc(CN(CC(=O)NC2CCCC2)C(=O)CCC(=O)Nc2cc(C)on2)cc1`, for which the “activity change, negative = growth inhibition” value was -25.2%.
